In PubChem BioAssay (Tox21):
Values joined by “and” are separate entries in the source; they are usually repeats but may differ in a detail not shown here. Identical values can stand only once. Where a structure was tested more than once in an assay, its records may differ in their call. Active and inactive are the calls of the source. Entries that show only a call come without a potency. Unless noted, calls follow the shape of the dose curve; as a rule, active = well fitted curve in the direction sought with a large enough effect in the repeat runs; inconclusive = weak or mixed curves; inactive = no such curve, though single readings can be large; an effect the other way counts as inactive or inconclusive.

Key:
[1] = qHTS assay to identify small molecule antagonists of the thyroid receptor (TR) signaling pathway - cell viability counter screen (AID 743064); also: nearly all actives have a fitted effect of over 50% in size
Procedure, shortened: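 CellTiter-Fluor readout, 30 min at 37 °C/5% CO2, following 23.5 h incubation of GH3.TRE-Luc cells with test compound and 1 nM T3 (final).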

[2] = qHTS assay to identify small molecule antagonists of the thyroid receptor (TR) signaling pathway (AID 743065); also: nearly all actives have a fitted effect of over 55% in size
Procedure, shortened: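 GH3.TRE-Luc rat pituitary cells carrying two TR response elements driving luciferase were plated for 4 h, given compound plus 1 nM T3 (final), and incubated 23.5 h at 37 C. ONE-Glo luminescence measured reporter inhibition; CellTiter-Fluor fluorescence tracked cytotoxicity.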

[3] = system: thyroid hormone receptor (rat, GH3 cells); experiment: qHTS assay to identify small molecule agonists of the thyroid receptor (TR) signaling pathway (AID 743066; calls by dose curve)
[4] = qHTS assay to identify small molecule antagonists of the estrogen receptor alpha (ER-alpha) signaling pathway - cell viability counter screen (AID 743074; calls by dose curve;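 also: HEK293 cells carrying ER-alpha-UAS-bla reporter stimulated with 17beta-estradiol; nearly all actives have a fitted effect of over 45% in size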)
[5] = qHTS assay to identify small molecule antagonists of the estrogen receptor alpha (ER-alpha) signaling pathway using the BG1 cell line - cell viability counter screen (AID 743081);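 also: compound given together with 17beta-estradiol as the ER stimulus; nearly all actives have a fitted effect of over 45% in size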
Aromatase (Homo sapiens) = Aromatase (Homo sapiens) (UniProt P11511); experiment: qHTS assay to identify aromatase inhibitors (AID 743083); also: nearly all actives have a fitted effect of over 55% in size
Sequence of Aromatase (Homo sapiens) (P11511 whole entry, looked up): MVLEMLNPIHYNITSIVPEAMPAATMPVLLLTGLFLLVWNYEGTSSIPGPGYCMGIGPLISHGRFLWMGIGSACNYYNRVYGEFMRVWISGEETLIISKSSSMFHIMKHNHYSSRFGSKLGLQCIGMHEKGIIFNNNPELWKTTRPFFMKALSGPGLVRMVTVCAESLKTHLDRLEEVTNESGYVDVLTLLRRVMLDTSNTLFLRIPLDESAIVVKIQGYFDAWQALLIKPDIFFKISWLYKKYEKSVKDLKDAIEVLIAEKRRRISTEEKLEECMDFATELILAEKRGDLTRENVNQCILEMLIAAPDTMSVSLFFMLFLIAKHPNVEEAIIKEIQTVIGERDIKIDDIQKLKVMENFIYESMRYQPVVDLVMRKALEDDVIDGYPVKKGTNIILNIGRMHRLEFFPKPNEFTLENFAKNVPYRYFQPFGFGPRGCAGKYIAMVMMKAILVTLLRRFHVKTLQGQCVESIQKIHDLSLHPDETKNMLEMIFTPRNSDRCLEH

[6] = qHTS assay to identify aromatase inhibitors - cell viability counter screen (AID 743084);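 also: cells stimulated with testosterone during compound exposure; nearly all actives have a fitted effect of over 55% in size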
[7] = molecular target: Estrogen receptor (Homo sapiens) (UniProt P03372); experiment: qHTS assay to identify small molecule antagonists of the estrogen receptor alpha (ER-alpha) signaling pathway (AID 743069; active = well fitted curve in the direction sought with a large enough effect in the signal ratio in the repeat runs, not every such curve was filed as active; inconclusive = weak or mixed curves, or effect the other way; inactive = no such curve, though single readings can be large or run the other way; the % refers to the signal ratio)
Sequence of Estrogen receptor (Homo sapiens) (P03372 whole entry, looked up): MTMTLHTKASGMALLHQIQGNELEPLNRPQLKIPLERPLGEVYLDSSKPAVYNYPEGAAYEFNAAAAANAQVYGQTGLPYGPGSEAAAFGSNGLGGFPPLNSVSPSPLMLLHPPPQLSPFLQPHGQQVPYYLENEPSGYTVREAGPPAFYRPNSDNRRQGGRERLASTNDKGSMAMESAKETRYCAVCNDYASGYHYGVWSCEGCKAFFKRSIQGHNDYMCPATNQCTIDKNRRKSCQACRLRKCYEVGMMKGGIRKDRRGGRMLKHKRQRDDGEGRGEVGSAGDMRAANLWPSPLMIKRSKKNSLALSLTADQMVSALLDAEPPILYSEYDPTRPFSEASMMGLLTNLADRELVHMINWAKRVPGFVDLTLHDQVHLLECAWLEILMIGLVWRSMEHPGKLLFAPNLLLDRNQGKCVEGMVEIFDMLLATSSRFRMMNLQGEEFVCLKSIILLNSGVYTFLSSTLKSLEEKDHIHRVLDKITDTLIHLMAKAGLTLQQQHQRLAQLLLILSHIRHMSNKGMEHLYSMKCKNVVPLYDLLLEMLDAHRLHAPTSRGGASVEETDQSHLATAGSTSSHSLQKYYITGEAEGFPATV
Procedure, shortened: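 Estradiol-stimulated ER-alpha-UAS-bla HEK293 cells, 18 hr compound exposure at 37C. LiveBLAzer B/G substrate, 2 hr RT, fluorescence read.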

[8] = molecular target: Estrogen receptor (Homo sapiens) (UniProt P03372); experiment: qHTS assay to identify small molecule agonists of the estrogen receptor alpha (ER-alpha) signaling pathway (AID 743075; calls by dose curve;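 also: HEK293 GripTite cells with ER-alpha and UAS-driven beta-lactamase reporter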)
[9] = molecular target: Estrogen receptor (Homo sapiens) (UniProt P03372); experiment: qHTS assay to identify small molecule agonists of the estrogen receptor alpha (ER-alpha) signaling pathway using the BG1 cell line (AID 743079); also: nearly all actives have a fitted effect of over 20% in size
Potency is read from the fitted curve at half-maximal effect.

SMILES | Potency [1] | Potency [2] | Potency [3] | Potency [4] | Potency [5] | Potency (Aromatase (Homo sapiens)) | Potency [6] | Potency [7] | Potency [8] | Potency [9]
CCCC[N+]1(C)CCCC1 | inactive | inactive | inactive | inactive | inactive | inactive | inactive | – | – | –
CCCCCCCCCCCCCC[P+](CCCCCC)(CCCCCC)CCCCCC | 6.14 µM (active) and 5.49 µM (active) and 3.06 µM (active) | 3.87 µM (active) and 4.36 µM (active) and 2.43 µM (active) | inactive | 13.9 µM (active) and 11.1 µM (active) | 19.4 µM (active) and 13.8 µM (active) | 6.14 µM (active) and 3.89 µM (active) and 1.09 µM (active) | 24.4 µM (active) and 12.3 µM (active) | 982 nM [inconclusive] (active) and 985 nM [inconclusive] (active) and 775 nM [inconclusive] (active) | – | –
Cc1cc(Cl)ccc1OCC(=O)O | inactive | inactive | inactive | inactive | inactive | inactive | inactive | inactive | inactive | inactive
CC(Cl)(Cl)C(=O)O | inactive | inactive | inactive | inactive | inactive | inactive | inactive | inactive | inactive | inactive
CCC(=O)C(CC(C)N(C)C)(c1ccccc1)c1ccccc1 (centres undefined) | 24.4 µM (active) and 27.1 µM (active) and 33 µM (active) | 27.4 µM (active) and 30.4 µM (active) and 41.5 µM (active) | inactive | inactive | inactive | inactive | – | inactive | inactive | inactive
C1CCC(NC2CCCCC2)CC1 | inactive | inactive | inactive | inactive | inactive | inactive | inactive | inactive | inactive | inactive
CCCC[N+]1(C)CCCCC1 | inactive | inactive | inactive | inactive | inactive | inactive | inactive | – | – | –
CCCCCCCCCCCCn1cc[n+](C)c1 | 4.4 µM (active) [middle of 6 runs] | – | – | – | – | – | – | – | – | –
O=C(O)c1nc(Cl)ccc1Cl | inactive | inactive | inactive | inactive | inactive | inactive | inactive | inactive | inactive | inactive
CC(=O)[O][Hg][c]1ccccc1 | 596 nM (active) and 241 nM (active) and 386 nM (active) | 422 nM (active) and 215 nM (active) and 217 nM (active) | inactive | 5.35 µM (active) and 2.43 µM (active) and 5.49 µM (active) | 2.98 µM (active) and 3.04 µM (active) and 4.33 µM (active) | 3.35 µM (active) and 1.36 µM (active) and 686 nM (active) | 5.31 µM (active) and 1.36 µM (active) and 770 nM (active) | 6.16 µM [inconclusive] (active) | 26.8 µM [inconclusive] (active) and 34.4 µM [inconclusive] (active) and 1.1 µM [fluorescent] (active) | –
C[C@]12CCC(=O)C=C1CC[C@@H]1[C@@H]2CC[C@]2(C)C(=O)CC[C@@H]12 | inactive | 60.1 µM (active) | inactive | inactive | inactive | inactive | inactive | – | 27.1 µM [activator] (active) and inactive | 1.5 µM (active) and 4.25 µM (active) and 4.33 µM (active)
O=[N+]([O-])c1ccccc1O | inactive | inactive | inactive | inactive | inactive | inactive | inactive | – | – | –
O=C(O)CC(O)(CC(=O)O)C(=O)O | inactive | inactive | inactive | inactive | inactive | inactive | inactive | – | – | –
C=CCOC(Cn1ccnc1)c1ccc(Cl)cc1Cl (centres undefined) | 54.6 µM (active) | 23.7 µM (active) and 61.3 µM (active) and 30.6 µM (active) | inactive | inactive | inactive | 944 nM (active) and 387 nM (active) and 433 nM (active) | inactive | – | – | –
Cc1cc(Cl)ccc1N | inactive | inactive | inactive | inactive | inactive | inactive | inactive | – | – | –
CCCC[n+]1cccc(C)c1 | inactive | inactive | inactive | inactive | inactive | inactive | inactive | – | – | –
CCCCCC[n+]1ccccc1 | inactive | inactive | inactive | inactive | inactive | inactive | inactive | – | – | –
COP(=O)(OC)OC=C(Cl)Cl | inactive | inactive | inactive | inactive | inactive | inactive | inactive | 10.7 µM [inhibitor] (active) and inactive | inactive | inactive
COc1ccc(N)cc1 | inactive | inactive | inactive | inactive | inactive | inactive | inactive | – | – | –
CC[N+](CC)(CC)CC | inactive | inactive | inactive | inactive | inactive | inactive | inactive | – | – | –
Cc1cc(-c2ccc(N)c(C)c2)ccc1N | inactive | inactive | inactive | inactive | inactive | inactive | inactive | inactive | 19.2 nM [inconclusive] (active) and 48.8 µM [inconclusive] (active) and 61.7 µM [inconclusive] (active) | inactive
O=C(O)C(Cl)Cl | inactive | inactive | inactive and 61.1 µM (active) | inactive | inactive | inactive | inactive | inactive | inactive | inactive
O=C(O)C(Cl)(Cl)Cl | inactive | inactive | inactive | inactive | inactive | inactive | inactive | – | – | –
CCNc1nc(Cl)nc(NCC)n1 | inactive | inactive | inactive | inactive | inactive | inactive | inactive | inactive | inactive | inactive
Nc1ccc(-c2ccc(N)cc2)cc1 | inactive | inactive | inactive | inactive | inactive | inactive and 1.92 µM (active) | inactive | inactive | inactive | inactive
N#CS | inactive | inactive | inactive | inactive | inactive | inactive | inactive | – | – | –
CCC[N+]1(C)CCCCC1 | inactive | inactive | inactive | inactive | inactive | inactive | inactive | – | – | –
COc1ccccc1N | inactive | inactive | inactive | inactive | inactive | inactive | inactive | – | – | –
